Measurements as given in PubChem BioAssay AID504444 (National Center for Advancing Translational Sciences (NCATS), 2011).
About 7,500 (2.1%) of roughly 360,000 compounds were called active. Inconclusive results (about 20%) are left out. Shown is part of a subset that was picked to be rich in actives. Where a call stands in place of a potency, no number is given. Values without a mark were called inactive. Calls come from the whole dose curve; as a rule, active = well fitted inhibition curve with a large enough effect; inconclusive = small, poorly fitted or top-dose-only effect, or effect the other way; inactive = flat fitted curve, though single readings scatter.

Experiment: Nrf2 qHTS screen for inhibitors; note: nearly all actives have a fitted effect of over 60% in size
Settings: A549 ARE-Fluc reporter, luciferase luminescence, 18-24 h; series mostly up to 46 µM
How it was run: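 Concentration-response testing used A549 ARE_Fluc cells at 5000 cells/well. Following an 18-24 h compound incubation, viability was read by fluorescence (Ex 405/Em 525) and luciferase output by luminescence.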
Potency is the fitted concentration of half-maximal effect.

SMILES	Potency	activity change, negative = inhibition
Cc1ccccc1C(=O)Nc1cc(C)c(O)c(-c2nc3ccccc3o2)c1	inactive	–
Cc1ccc(C(=O)CSc2nc(-c3ccccc3)nc3c2CCCC3)c(C)c1	inactive	–
CCN1/C(=C/C(=S)Nc2ccccc2)Sc2ccccc21	6.51 µM (active)	–
O=C(C[C@@H]1C/C=C\CCC(=O)OC[C@@H]2CCCN2C1=O)NCCO	inactive	–
COc1ccc(C2=Nn3c(nnc3-c3ccccc3O)SC2)cc1	inactive	–
CCOc1cccc2c1N[C@@H](c1ccc(C(=O)O)cc1)[C@H]1CC=C[C@@H]21	inactive	–
CCn1c(C(=O)Nc2cc(Cl)ccc2C)cc2sc(Cl)cc21	inactive	–
COc1cc(O)c2c(=O)c3c(O)c(O)ccc3oc2c1OC	inactive	–
CCOC(=O)[C@H]1[C@H]2COc3ccc(Br)cc3[C@@H]2N2C(=O)CN(C)C(=O)[C@@]12C	inactive	–
COc1ccc(C(=O)NCC(=O)N/N=C/c2ccc([N+](=O)[O-])s2)cc1OC	25.9 µM (active)	–
COc1cccc(CNC(=O)CCC(=O)N2CC3CCCN3c3ccccc32)c1 (configuration not stated)	inactive	–
COCC(=O)N(C)[C@H]1C[C@H]2c3cc(Oc4ccccc4C)ccc3CCN2C(=O)[C@H]1[C@H](C)O	inactive	–
Cn1c(=O)n(C)c2cc(S(=O)(=O)Nc3ccc(F)cc3)ccc21	9.2 µM (active)	–
O=S(=O)(c1ccc(SCc2ccc(Br)cc2)nc1)N1CCOCC1	inactive	–
Oc1ccc(Cl)cc1C1C=C(c2ccc3c(c2)OCO3)NC(c2c(F)cccc2Cl)N1 (configuration not stated)	inactive	–
Cc1cccc(N=C2NN=C(c3c[nH]c4ccccc34)CS2)c1	inactive	–
CCCCNC(=O)C(C)N(CCN(C)C)C(=O)CCCN1C(=O)NC(c2ccc(Cl)cc2)C(C(=O)OCc2ccccc2)=C1C (configuration not stated)	inactive	–
CCn1cc(C(=O)NCc2ccc(C)cc2)c(=O)c2cc(S(=O)(=O)N3CCc4ccccc4C3)ccc21	inactive	–
COC[C@@H]1NS(=O)(=O)c2ccc(Br)cc2O[C@H]1c1ccccc1	inactive	–
Cc1cc(C(=O)N/N=C/c2cc([N+](=O)[O-])cc(C)c2O)n[nH]1	inactive	–
Cc1nc(N2CCOCC2)c2c(C)c(C(=O)Nc3ccc(C(F)(F)F)cc3)sc2n1	9.2 µM (active)	–
Cc1ccc(NC(=O)C2CCC(C(C)(C)C)CC2)cc1S(=O)(=O)N1CCOCC1 (configuration not stated)	20.6 µM (active)	–

SMILES	Potency	activity change, negative = inhibition
Cc1ccc(S(=O)(=O)N2CCN(C(=O)COC(=O)/C=C/c3cccc(Cl)c3)CC2)c(C)c1	inactive	–
CC(C)NC(=S)N1CCN(C(c2ccccc2)c2ccccc2)CC1	inactive	–
Cc1[nH]c(=O)c(C(=O)/C=C/c2ccccc2)c2c1CCCC2	20.6 µM (active)	–
COC1C(CO)OC(n2cnc3c(=S)nc(N)[nH]c32)C1O (configuration not stated)	inactive	–
COc1ccccc1NC(=O)C(=O)c1cc(C)n(-c2ccccc2F)c1C	inactive	–
O=C(Cn1cc(SCc2cccc(Cl)c2)c2ccccc21)N1CCCCC1	inactive	–
CSC(=S)N/N=C/c1c[nH]c2ccccc12	inactive	–
O=C(COC(=O)c1c2c(nc3ccccc13)/C(=C\c1cccs1)CCC2)Nc1ccccc1Cl	inactive	–
CC1CC(C)(C)n2c(O)c(N=NC(N)=S)c3cccc1c32 (configuration not stated)	14.6 µM (active)	–
Cc1c(C(=O)Nc2cccc(S(=O)(=O)N3CCOCC3)c2)oc2ccccc12	inactive	–
CCOc1cc(N2CCOCC2)c(OCC)cc1NC(=O)COC(=O)[C@H](Cc1c[nH]c2ccccc12)NC(C)=O	inactive	–
CC(C[N+](C)(C)C)OC(N)=O (configuration not stated)	inactive	–
CN(CC(=O)Nc1ccc(OC(F)F)cc1)S(=O)(=O)/C=C/c1ccccc1	inactive	–
OCCNc1ncnc2oc(-c3ccco3)c(-c3ccco3)c12	inactive	–
COc1ccccc1N(CCOc1ccccc1)S(=O)(=O)c1ccccc1	inactive	–
CCS(=O)(=O)c1ccc2oc(SCC(=O)N3c4ccccc4CC3C)nc2c1 (configuration not stated)	inactive	–
CN(CCc1ccccc1)C(=O)c1cccc(NC(=O)Cc2cccc(NC(=O)C3CCCN(C(=O)CCc4ccccc4)C3)c2)c1 (configuration not stated)	23.1 µM (active)	–
CCOC(=O)c1c(-c2ccccc2)oc2cc(Br)c(O)cc12	inactive	–
O=C1c2ccccc2C2=Nc3ccccc3SC(c3ccccc3F)C12 (configuration not stated)	23.1 µM (active)	–
CCCCCn1c(=O)[nH]c2cc(C(=O)NCCN(C)CCCC)ccc2c1=O	–	7.46% [at 9.27 µM]
CC1=CC(C)(C)N(C(=O)CSc2nnc(-c3ccccc3)o2)c2ccc(C)cc21	25.9 µM (active)	–
CC1CCc2sc(C(=O)NCC(c3ccco3)N3CCCCC3)cc2C1 (configuration not stated)	inactive	–

SMILES	Potency	activity change, negative = inhibition
CC[C@]12c3[nH]c4ccc(Cl)cc4c3CCN1C(=O)[C@@H](CC(=O)NCCN1CCOCC1)C[C@@H]2C(=O)N1CCN(C(=O)C2CC2)CC1	inactive	–
CCOc1ccc(NC(=O)CN(C)C(=O)c2cccc(S(=O)(=O)N3CCCC3)c2)cc1OCC	inactive	–
CC(=O)c1ccc(NC(=O)CSc2nc3ccccc3c(=O)n2CCCN2CCOCC2)cc1	inactive	–
Cc1cccc(-n2nc3c(c2NC(=O)c2ccc(Br)o2)CSC3)c1C	inactive	–
CCCn1c(=N)n(CC(O)COc2ccccc2OC)c2ccccc21 (configuration not stated)	inactive	–
CC(=O)c1nc2ccccc2n1Cc1ccccc1	inactive	–
Cc1ccc(Cn2c(C)c3cnn(CC(=O)NCCN4CCOCC4)c(=O)c3c2C)cc1	inactive	–
CCc1ccc(S(=O)(=O)c2nnn3c2nc(N2CCN(CC)CC2)c2sccc23)cc1	inactive	–
O=C(Oc1cccc(C(=S)N2CCOCC2)c1)c1cccc(Cl)c1	inactive	–
O=C(Nc1nnc(S(=O)(=O)N2CCCc3ccccc32)s1)c1cccc(F)c1	inactive	–
Cc1c(Cl)cccc1-c1ccc(CNCCCSc2nnnn2C)o1	inactive	–
COc1cccc(-c2nc(CS(=O)(=O)CC(=O)NCCc3ccc(OC)c(OC)c3)c(C)o2)c1	inactive	–
COc1ccc(C2=NC(c3ccncc3)=Nc3ccc(Br)cc3N2)cc1	inactive	–
COc1cc(/C=N/NC(=O)c2ccoc2C)ccc1OCCN1CCCCC1	inactive	–
CCCOc1ccc(Cc2c(Cl)nc(SC)nc2NC)cc1	2.06 µM (active)	–
COc1cccc(N2CCN(S(=O)(=O)c3cc(Br)cc4c3N(C(=O)C3CC3)CC4)CC2)c1	–	-6.76% [at 9.27 µM]
Cn1c(Cc2cccc3ccccc23)nnc1SCC(=O)N1CCN(c2cccc(Cl)c2)CC1	10.3 µM (active)	–
O=C(CNC1CCCCC1)NCC1(c2ccccc2)CCCC1	inactive	–
Cc1ccc(NS(=O)(=O)c2cccs2)cc1S(=O)(=O)N1CCCCCC1	7.31 µM (active)	–
Cc1cc(C)cc(NS(=O)(=O)c2cc3c(cc2C)NC(=O)CO3)c1	inactive	–
O=c1ccn(Cc2ccccc2Cl)cc1	inactive	–
CCOc1ccc(S(=O)(=O)Nc2ccc3oc4c(c3c2)CC(C)CC4)cc1 (configuration not stated)	inactive	–

SMILES	Potency	activity change, negative = inhibition
NC(=O)c1sc2nc3c(c(-c4ccccc4)c2c1N)CCC3	9.2 µM (active)	–
Cc1ccc(OCC(=O)NCCCNC(=O)c2ccco2)cc1C	inactive	–
NS(=O)(=O)c1ccc(NC(=O)COC(=O)c2c3c(nc4ccccc24)/C(=C\c2ccc4c(c2)OCO4)CCC3)cc1	inactive	–
COc1ccc(CCn2cc3c(c2-c2ccc(Br)cc2)c(=O)n(C)c(=O)n3C)cc1OC	inactive	–
O=C(CN1CCN(C2CCS(=O)(=O)C2)CC1)N1N=C(c2ccc(Cl)cc2)CC1c1ccco1 (configuration not stated)	inactive	–
O=C(Nc1cccc(S(=O)(=O)Nc2ccc(Cl)cc2)c1)c1ccc2c(c1)OCCO2	10.3 µM (active)	–
Cc1nn(-c2ccccc2)c(C)c1NC(=O)COc1ccc(Cl)cc1Cl	16.4 µM (active)	–
COc1cccc2c1cc1c(=O)n(CC(=O)N3CCN(c4ccccc4)CC3)nc(C)n12	inactive	–
COc1ccc(S(=O)(=O)Nc2cccc3c2O[C@H](CN(C)S(=O)(=O)c2ccc(OC)cc2)[C@@H](C)CN([C@H](C)CO)C3=O)cc1	inactive	–
O=C1CC(c2nnc(Cc3ccc(Cl)cc3)o2)CN1c1ccccc1 (configuration not stated)	inactive	–
COC(=O)CN(C(=S)Nc1ccc(Cl)cc1)C1CC(=O)N(c2ccc(OC)cc2)C1=O (configuration not stated)	inactive	–
COc1ccc(N(C)C(=O)CCS(=O)(=O)c2cccc3nsnc23)cc1	inactive	–
O=C(c1ccncc1)N1CCN(S(=O)(=O)c2cc(C(F)(F)F)cc(C(F)(F)F)c2)CC1	inactive	–
CC1CCCCN1CCCNc1ccc(C(CC(N)=O)NC(=O)c2ccccc2)cc1[N+](=O)[O-] (configuration not stated)	inactive	–
Cc1ccc(C)n1-c1nnc(N2CCC(C(=O)NCc3ccc(F)cc3)CC2)s1	inactive	–
CC1CCN(C(=O)c2ccc3c(c2)NC(=O)CN3)CC1	inactive	–
COc1ccc(Cl)cc1NC(=O)CN(C)CC(=O)Nc1ccc2c(c1)OCO2	inactive	–
CCn1c2ccccc2c2nnc(SCC(=O)O)nc21	inactive	–
COc1ccc(C2NCCCC2c2ccccc2)cc1 (configuration not stated)	inactive	–
Cc1ccccc1-c1cc(C(=O)NCc2cccs2)n(CC2CC(c3cccnc3)=NO2)n1 (configuration not stated)	20.6 µM (active)	–
CN[C@H](C(=O)NC[C@H]1O[C@@H](n2cnc3c(N)ncnc32)[C@H](O)[C@@H]1O)[C@@H](C)OCc1ccccc1	inactive	–
